The values that follow come from PubChem BioAssay (NCATS).

Inconclusive results are not listed. A number with no mark means an inactive call. Calls of active or inactive are those of the source. Unless noted, the call rests on the fitted dose curve; in most records, active means well fitted curve in the direction sought with a large enough effect; inconclusive means small, poorly fitted or top-dose-only effect, or another doubt; inactive means no such curve, though single readings can be large; an effect the other way counts as inactive or inconclusive.

Test [1] has as its target Voltage-gated inwardly rectifying potassium channel KCNH2 (Homo sapiens) (UniProt Q12809). Kind of test: qHTS Assay for Small Molecule Inhibitors of the Human hERG Channel Activity (AID 588834).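 Further: lower thallium flux fluorescence means stronger hERG block; nearly all actives have a fitted effect of over 50% in size.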 Further: potency means the concentration at half of the fitted maximal effect. The settings on record: U2OS BacMam hERG, FluxOR thallium flux fluorescence; series mostly up to 46.1 µM. The procedure, abridged:
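U2OS cells BacMam-transduced with hERG, 2000 cells/well, compound ~10 min at 37 °C before stimulation buffer. FluxOR thallium flux fluorescence read kinetically on FDSS; decrease indicates block; AC50 from Hill fits.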

The target of test [2] is Luciferin 4-monooxygenase (Photinus pyralis) (UniProt P08659). Kind of test: Biochemical firefly luciferase enzyme assay for NPC (AID 624030). Further: nearly all actives have a fitted effect of over 70% in size. Further: potency means the concentration at half of the fitted maximal effect. To be noted: purified P. pyralis luciferase, luminescence, 5 min; series mostly up to 58.6 µM. A digest of the protocol: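 Purified P. pyralis luciferase at 10 nM in 50 mM Tris Acetate (final), luminescence read within 5 minutes of enzyme addition to compounds. Activity normalised to PTC124 versus DMSO; concentration-response curves classed by r2, magnitude and activity.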
Chain of Luciferin 4-monooxygenase (Photinus pyralis) (P08659 whole entry, looked up): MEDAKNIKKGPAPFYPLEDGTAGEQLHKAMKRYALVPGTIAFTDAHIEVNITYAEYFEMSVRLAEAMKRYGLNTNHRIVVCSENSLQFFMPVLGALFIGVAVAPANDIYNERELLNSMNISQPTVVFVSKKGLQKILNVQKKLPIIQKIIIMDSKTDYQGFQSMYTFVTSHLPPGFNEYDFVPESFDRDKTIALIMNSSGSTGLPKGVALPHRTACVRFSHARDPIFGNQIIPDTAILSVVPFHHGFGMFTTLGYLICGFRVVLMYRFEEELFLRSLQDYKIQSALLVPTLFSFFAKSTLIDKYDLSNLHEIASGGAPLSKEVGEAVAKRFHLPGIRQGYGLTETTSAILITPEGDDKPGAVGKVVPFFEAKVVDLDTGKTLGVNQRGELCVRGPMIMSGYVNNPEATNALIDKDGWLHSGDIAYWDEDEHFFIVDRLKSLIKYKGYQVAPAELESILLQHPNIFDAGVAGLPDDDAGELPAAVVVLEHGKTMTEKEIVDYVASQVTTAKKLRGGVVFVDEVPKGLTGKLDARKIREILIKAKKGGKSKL

Test [3] in a line: S16 Schwann cell viability assay (CellTiter-Glo assay) (AID 624031).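 Further: cellular ATP luminescence as a viability measure; plate controls were DMSO-treated cells for no effect and cell-free wells for full effect; nearly all actives have a fitted effect of over 70% in size.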 The settings on record: S16 rat Schwann cells viability, 24 h; series mostly up to 57.5 µM. The procedure, abridged:
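This viability control uses native rat S16 Schwann cells grown in DMEM plus 10% FBS. After a 24 h compound treatment at 37 °C, CellTiter-Glo luminescence reports ATP content, scaled against DMSO-treated and cell-free wells.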
Background: Cellular ATP, detected with luciferase, serves as a proxy for viable cell number.

Test [4] can be described thus: S16 Schwann cell PMP22 intronic element beta-lactamase assay (AID 624044; calls by dose curve;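 further: 0% = DMSO and -100% = potassium clavulanate positive control; nearly all actives have a fitted effect of over 15% in size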). To be noted: S16 rat Schwann cells, PMP22 element beta-lactamase FRET, 24 h; ratio activity, negative = inhibition: at 38.3 µM (top of the series) unless noted. The procedure, abridged: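 Rat S16 Schwann cells with beta-Lac driven by a PMP22 intronic element, compound-treated 24 h at 37 °C. LiveBLAzer FRET B/G read: 460 nm normalized to potassium clavulanate vs DMSO; 535 nm FRET as viability; concentration-effect curves classified.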

The nature of test [5]: S16 Schwann cell PMP22 intronic element firefly luciferase assay (AID 624032). Further: nearly all actives have a fitted effect of over 30% in size. Further: potency means the concentration at half of the fitted maximal effect. The settings on record: S16 rat Schwann cells, PMP22 element FLuc, 24 h; series mostly up to 57.5 µM. A digest of the protocol: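 Rat S16 Schwann cells stably carrying firefly luciferase driven by a PMP22 intronic element, in 10% FBS, treated 24 h at 37 C. ONE-Glo luminescence normalized to PTC124 control and DMSO (0%); curves classed by r2, magnitude and activity.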

Chain of Voltage-gated inwardly rectifying potassium channel KCNH2 (Homo sapiens) (Q12809 whole entry, looked up): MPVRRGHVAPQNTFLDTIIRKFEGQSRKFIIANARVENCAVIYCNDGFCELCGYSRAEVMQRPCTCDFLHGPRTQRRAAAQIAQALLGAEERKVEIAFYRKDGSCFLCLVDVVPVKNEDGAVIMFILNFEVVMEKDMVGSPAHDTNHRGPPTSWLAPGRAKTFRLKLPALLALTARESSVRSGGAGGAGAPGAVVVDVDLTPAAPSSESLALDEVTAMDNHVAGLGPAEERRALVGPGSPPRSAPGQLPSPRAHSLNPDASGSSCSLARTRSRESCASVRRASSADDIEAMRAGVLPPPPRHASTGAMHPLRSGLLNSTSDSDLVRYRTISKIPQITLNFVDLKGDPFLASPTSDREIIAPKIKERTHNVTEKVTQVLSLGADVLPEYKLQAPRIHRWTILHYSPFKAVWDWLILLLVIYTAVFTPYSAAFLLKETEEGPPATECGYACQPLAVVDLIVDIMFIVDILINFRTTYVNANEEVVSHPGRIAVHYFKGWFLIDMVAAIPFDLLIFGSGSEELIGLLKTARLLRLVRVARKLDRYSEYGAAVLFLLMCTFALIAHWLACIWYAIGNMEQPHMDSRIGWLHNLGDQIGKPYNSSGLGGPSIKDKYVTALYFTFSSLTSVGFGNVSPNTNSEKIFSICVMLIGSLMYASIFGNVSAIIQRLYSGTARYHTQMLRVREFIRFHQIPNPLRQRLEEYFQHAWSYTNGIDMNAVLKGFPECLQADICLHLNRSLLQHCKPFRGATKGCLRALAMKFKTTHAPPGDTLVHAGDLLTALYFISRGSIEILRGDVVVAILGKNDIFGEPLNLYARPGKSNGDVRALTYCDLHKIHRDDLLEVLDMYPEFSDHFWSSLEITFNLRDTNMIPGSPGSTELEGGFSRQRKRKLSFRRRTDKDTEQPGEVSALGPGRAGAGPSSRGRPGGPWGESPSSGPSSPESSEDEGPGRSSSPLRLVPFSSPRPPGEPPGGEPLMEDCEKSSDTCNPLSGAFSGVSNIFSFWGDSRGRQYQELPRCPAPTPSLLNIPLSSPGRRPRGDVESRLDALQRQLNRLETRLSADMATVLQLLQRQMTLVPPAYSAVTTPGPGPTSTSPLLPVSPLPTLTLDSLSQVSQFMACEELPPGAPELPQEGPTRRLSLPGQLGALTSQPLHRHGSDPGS

`CCCCCCCCCC(=O)NO`: the Potency entry in test [1], in test [2] and in test [3] was “inactive” each time. In test [4], the ratio activity, negative = inhibition is 5.56%.

Regarding `COC(=O)C(CN)c1c[nH]c2ccc(OC)cc12` (centres undefined), the Potency result in test [1], in test [2] and in test [3] was “inactive” each time. Moreover, the ratio activity, negative = inhibition in test [4] was 0.76%.

Take `CC(O)CN(C)C` (centres undefined): the Potency result in test [1], in test [2], in test [3] and in test [5] was “inactive” each time. Further, the ratio activity, negative = inhibition in test [4] is 6.7%.

On to `COc1cc(S(C)=O)ccc1-c1nc2ncccc2[nH]1` (centres undefined), for which the Potency result in test [1], in test [2], in test [3] and in test [5] was “inactive” throughout. In addition, the ratio activity, negative = inhibition in test [4] is -7.74%.

For the compound `O=C(O)c1cc(N=Nc2ccc(O)c(C(=O)O)c2)ccc1O`, the Potency result in test [1], in test [3] and in test [5] was “inactive” throughout. In addition, the Potency in test [2] was 9.07 µM (active). In addition, the ratio activity, negative = inhibition in test [4] is -0.669%.

Regarding `O=C(O)CCCC/C=C(\c1ccccc1)c1cccnc1`, the Potency entry in test [1], in test [2], in test [3] and in test [5] was “inactive” each time. For the same compound, in test [4], the ratio activity, negative = inhibition was -4.66%.

Regarding `O=C1[O][Bi][O]c2ccccc21`, the Potency entry in test [1], in test [2], in test [3] and in test [5] was “inactive” each time. Further, the ratio activity, negative = inhibition in test [4] is 0.885%.

On to `OC/C=C/c1ccccc1`, for which the Potency result in test [1], in test [2], in test [3] and in test [5] was “inactive” in each case. Further, the ratio activity, negative = inhibition in test [4] is -1.9%.

Regarding `CO[C@H]1C[C@@H]2CC[C@@H](C)[C@@](O)(O2)C(=O)C(=O)N2CCCC[C@H]2C(=O)O[C@H]([C@H](C)C[C@@H]2CC[C@@H](OC(=O)C(C)(CO)CO)[C@H](OC)C2)CC(=O)[C@H](C)/C=C(\C)[C@@H](O)[C@@H](OC)C(=O)[C@H](C)C[C@H](C)/C=C/C=C/C=C/1C`, the Potency result in test [1], in test [2], in test [3] and in test [5] was “inactive” throughout. Further, in test [4], the ratio activity, negative = inhibition is -3.79%.

`O=C(NCCNCC(O)COc1ccc(O)cc1)N1CCOCC1` (centres undefined): the Potency entry in test [1], in test [2], in test [3] and in test [5] was “inactive” each time. Also, in test [4], the ratio activity, negative = inhibition was 1.92%.

As for `CCCCCCCCCCCCCCCCCCCCCC(=O)Nc1ccn([C@@H]2O[C@H](CO)[C@@H](O)[C@@H]2O)c(=O)n1`, the Potency result in test [1], in test [2], in test [3] and in test [5] was “inactive” each time. In addition, in test [4], the ratio activity, negative = inhibition is -0.57%.

As to `C=CCCCCCCCCC(=O)OC`, the Potency entry in test [1], in test [2], in test [3] and in test [5] was “inactive” throughout. The ratio activity, negative = inhibition in test [4] is -14.3%.

On to `NC(=O)Oc1ccc(Cc2ccccc2)cc1`, for which the Potency entry in test [1], in test [2] and in test [3] was “inactive” each time. Further, the ratio activity, negative = inhibition in test [4] is -0.76%.

`CCC(C)[C@@H](N)C(=O)O` (some centres undefined): the Potency entry in test [1], in test [2], in test [3] and in test [5] was “inactive” throughout. The ratio activity, negative = inhibition in test [4] was 8.55%.

Consider `CC(=O)Nc1ccc(OC(C)=O)cc1`, for which the Potency result in test [1], in test [2], in test [3] and in test [5] was “inactive” in each case. The ratio activity, negative = inhibition in test [4] is -15.5%.

As for `O[C@@H]([C@H](O)[C@H](O)CBr)[C@H](O)CBr`, the Potency entry in test [1], in test [2] and in test [3] was “inactive” in each case. Further, the ratio activity, negative = inhibition in test [4] is 3.07%.

As for `C=Cc1ccc(S(=O)(=O)O)cc1`, the Potency entry in test [1], in test [2], in test [3] and in test [5] was “inactive” throughout. Moreover, the ratio activity, negative = inhibition in test [4] was -7.16%.

Consider `O=C1c2ccccc2CN2C(=O)c3ccccc3CN12`, for which the Potency entry in test [1], in test [2], in test [3] and in test [5] was “inactive” each time. In addition, in test [4], the ratio activity, negative = inhibition was 0.507%.

`CS(=O)(=O)OCC(O)C(O)COS(C)(=O)=O` (centres undefined): the Potency entry in test [1], in test [2], in test [3] and in test [5] was “inactive” throughout. Moreover, the ratio activity, negative = inhibition in test [4] is 2.66%.

Regarding `O=C(O)Cc1cc(I)c(Oc2ccc(O)c(I)c2)c(I)c1`, the Potency result in test [1], in test [2], in test [3] and in test [5] was “inactive” each time. For the same compound, in test [4], the ratio activity, negative = inhibition is 4.37% [at 17.1 µM].

Consider `O=C(NNCS(=O)(=O)O)c1ccncc1`, for which the Potency result in test [1], in test [2], in test [3] and in test [5] was “inactive” each time. Further, the ratio activity, negative = inhibition in test [4] was -19.9% (active).

In the case of `CC(C)[C@@H](N)C(=O)O`, the Potency entry in test [1], in test [2], in test [3] and in test [5] was “inactive” in each case. Moreover, the ratio activity, negative = inhibition in test [4] was 0.806%.

As to `CC12CCC(C1)C(C)(C)C2=O` (centres undefined), the Potency entry in test [1], in test [2], in test [3] and in test [5] was “inactive” each time. For the same compound, in test [4], the ratio activity, negative = inhibition was 1.35%.

For the compound `CC(=O)Oc1cccc2c1C(=O)c1c(OC(C)=O)cc(C(=O)O)cc1C2=O`, the Potency entry in test [1], in test [2], in test [3] and in test [5] was “inactive” in each case. For the same compound, the ratio activity, negative = inhibition in test [4] was 0.316%.

On to `CSc1nc2cc(Oc3cccc(Cl)c3Cl)c(Cl)cc2[nH]1`, for which, in test [1], the Potency was 31.6 µM (active). Besides, the Potency entry in test [2] and in test [3] was “inactive” in each case. Besides, in test [4], the ratio activity, negative = inhibition was -0.19%.

Turning to `CN1CCc2c(c3ccccc3n2Cc2ccccc2)C1`, the Potency in test [1] was 5.01 µM (active). In addition, the Potency entry in test [2], in test [3] and in test [5] was “inactive” each time. Also, in test [4], the ratio activity, negative = inhibition was -4.6% [at 17.1 µM].

As to `CC(CC=O)CCCC(C)(C)O` (centres undefined), the Potency result in test [1], in test [2], in test [3] and in test [5] was “inactive” each time. Further, in test [4], the ratio activity, negative = inhibition was 3.36%.

Regarding `CCOC(=O)[C@@H](N)CS`, the Potency result in test [1], in test [2] and in test [3] was “inactive” each time. Also, the Potency in test [5] is 0.0573 µM (active). Moreover, the ratio activity, negative = inhibition in test [4] is -2.51%.

Take `CCN(CC)CCOc1ccccc1OC`: the Potency result in test [1], in test [2], in test [3] and in test [5] was “inactive” in each case. Further, in test [4], the ratio activity, negative = inhibition was -7.82%.

Consider `COc1ccc(C(=O)CCC(=O)O)c2ccccc12`, for which the Potency result in test [1], in test [2] and in test [3] was “inactive” throughout. Further, in test [4], the ratio activity, negative = inhibition is -1.03%.
